Source: PubChem BioAssay (National Center for Advancing Translational Sciences (NCATS))
Pf growth 96h: Primary qHTS for delayed death inhibitors of the malarial parasite plastid, 96 hour incubation; P. falciparum luciferase reporter growth, 96 h; Potency, µM (series often up to 28.7 µM), for the others: top-dose activity change, negative = inhibition, usual class: inhibitors; 6.9% of 320,000 active; active = well fitted inhibition curve with a large enough effect; inconclusive = small, poorly fitted or top-dose-only effect, or another doubt; inactive = no such curve, though single readings can be large or run the other way; also: potency is read from the fitted curve at half-maximal effect; % is scaled to controls: 0 for no effect and ±100 for the full control effect
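Compounds incubated with erythrocytes infected by luciferase-expressing P. falciparum (2% hematocrit, 0.05% parasitemia final) for 96 hours, 37 C in 5% CO2. Growth inhibition scored as decreased luciferase luminescence.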
SARS PLP yeast: qHTS of Yeast-based Assay for SARS-CoV PLP; Potency, µM (titrated, usually from 32.9 µM), for inactives: top-dose activity, positive = growth rescue, most hits filed as activators; 0.19% of 330,000 active; AID 485353, 2010; S. cerevisiae expressing SARS-CoV PLpro, growth rescue; also: potency is read from the fitted curve at half-maximal effect; 0% is about no effect; nearly all actives have a fitted effect of over 55% in size
Pf growth 48h: Primary qHTS for delayed death inhibitors of the malarial parasite plastid, 48 hour incubation; P. falciparum luciferase growth in erythrocytes, 48 h; AID 504832, 2011; Potency, µM (titrated, usually from 28.7 µM), without a hit: at the highest dose activity change, negative = inhibition, hits mostly inhibitors; 5.9% of 310,000 active; active = well fitted inhibition curve with a large enough effect; inconclusive = small, poorly fitted or top-dose-only effect, or another doubt; inactive = no such curve, though single readings can be large or run the other way; also: potency is read from the fitted curve at half-maximal effect; % is scaled to controls: 0 for no effect and ±100 for the full control effect
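Growth was read as firefly luciferase luminescence after a 48 h, 37 C, 5% CO2 exposure of compounds to reporter-bearing P. falciparum cultures (0.1% parasitemia, 2% hematocrit final) in Albumax-supplemented RPMI 1640.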
Shiga inhibitor: A qHTS for Small Molecule Inhibitors of Shiga Toxin | Vero cells, Shiga toxin protein synthesis inhibition reporter | inhibition, % at 38.7 µM | 9.2% of 290,000 active | AID 2315, 2010; in the data active = inhibition mostly above about 28%, no sharp cut-off; inactive = mostly below about 43%; also: 0% is about no effect
NS1 inh: qHTS Assay for Inhibitors of Influenza NS1 Protein Function. AID 2326, 2010. Potency, µM (series often up to 46.1 µM), inactives show at the top dose activity, positive = more growth. 0.4% of 270,000 active; also: potency is read from the fitted curve at half-maximal effect; actives are rising curves; nearly all actives have a fitted effect of over 50% in size
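In this qHTS, NS1 from influenza A is expressed in budding yeast, where it slows growth. Cells are switched from glucose to 2% galactose medium (pH 6.0, -URA), treated with compound, and growth recovery is read at OD600.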
CHX counter: Cycloheximide Counterscreen for Small Molecule Inhibitors of Shiga Toxin. max response, %. 12% of 300,000 active. AID 2314, 2010. cell reporter, cycloheximide protein synthesis inhibition counterscreen; in the data active = max response mostly above about 13%, no sharp cut-off; inactive = mostly below about 14%; also: read at 38.3 µM for the half of the compounds with a filed dose; 0% is about no effect
NS1 inh valid: Assay for Inhibitors of Influenza NS1 Protein Function: Hit Validation | shares compounds with NS1 inh | influenza NS1 function cell assay, 15-point titration | activity change, negative = inhibition, % at 32.9 µM | 1,400 tested, under 10 active | AID 492980, 2010; also: 0% is about no effect
Flu PR8 replic: Assay for Inhibitors of Influenza NS1 Protein Function: Influenza virus replication assay in MDCK cells infected with virus A/PR/8/34; shares compounds with NS1 inh; MDCK infected influenza A/PR/8/34, virus titer TCID50; stronger effect = lower value; virus titer (log TCID50), log10 TCID50 at 5 µM; 30% of 95 active; AID 504647, 2011; call rule not given here
* hit, by the source's call; ? = inconclusive; nt = not tested or not shown; [ ] = remark or other dose. An excerpt weighted towards active compounds, which were near 21% of everything screened. Unless noted, calls follow the shape of the full dose curve.

SMILES | Pf growth 96h | SARS PLP yeast | Pf growth 48h | Shiga inhibitor | NS1 inh | CHX counter | NS1 inh valid | others
O=C(O)c1ccccc1OS(=O)(=O)O | nt | nt | nt | -3 | nt | 0 | nt
COc1ccc(OC)c(S(=O)(=O)N2CCCC2C(=O)N2CCc3ccccc3C2)c1 (stereo not drawn) | 2% | 2% | 2% | -2 | ? | -7 | ?
CCCCNC(=O)CN(c1cc(C(F)(F)F)ccc1Cl)S(C)(=O)=O | ? | 7% | 21% | 12 | 1µM* | -5 | -4 | Flu PR8 replic=8
COc1ccc(/C(C)=N\NS(C)(=O)=O)c(OC)c1 | 41% | 14% | 29% | 6 | ? | 4 | -3
Cc1cc(-c2ccccc2)c2c(=O)[nH][nH]c2n1 | 9% | ? | 5% | 10 | 10µM* | 3 | ?
O=C(NCc1cccs1)C1CCCN1C(=O)Nc1ccccc1Cl (stereo not drawn) | -16% | 0% | 32% | -8 | ? | -5 | 4 | Flu PR8 replic=8.5
Cn1c(SCC#N)nnc1-c1cnccn1 | -17% | 19% | 24% | -4 | 1% | -1 | nt
COc1ccc(C)cc1NC(=O)C(Sc1nnc(-c2cccs2)o1)c1ccccc1 (stereo not drawn) | ? | 15% | ? | -2 | 11µM* | 11 | -26
c1cc2c(cc1Nc1nc(-c3ccc4c(c3)OCO4)cs1)OCCO2 | -6% | 1% | -65% | 78* | 7.1µM* | 64* | -12
Cc1ccc(C2=CC(c3cccs3)n3nnnc3N2)cc1 (stereo not drawn) | 23% | -2% | 62% | 81 | 3.2µM* | 47* | -4
CCN(CC(=O)Nc1ccc2c(c1)OCCO2)Cc1cc(=O)n2ccsc2n1 | ? | -1% | 15% | 3 | nt | 4 | nt
Cc1c(NC(=O)c2ccc(N3CCCC3)c([N+](=O)[O-])c2)cccc1-c1nc2ccccc2s1 | ? | 6% | 10µM* | 20 | 2µM* | 5 | 11
O=C(Nc1cccc2ccccc12)c1ccccc1NS(=O)(=O)c1cccc2cccnc12 | 12% | 27% | -5% | -6 | 11µM* | 1 | ?
COc1ccc(C(=O)NC(=S)NCc2ccc(-c3nc4ccccc4o3)cc2)cc1OC | nt | 2% | -13% | 8 | 3% | 13 | nt
O=C(CNc1cccc2ccccc12)N/N=C/C=C/c1ccco1 | ? | -8% | 22% | -8 | nt | -4 | nt
O=C(N/N=C1\CC2CC=CC12)c1ccc(COc2ccccc2)cc1 (stereo not drawn) | ? | -2% | -17% | 20 | 5.6µM* | 10 | -16
O=C(O)c1ccc(NC2CC(=O)N(Cc3ccccc3)C2=O)cc1 (stereo not drawn) | 9% | 0% | 4% | -6 | 0% | -2 | nt
CCOC(=O)C1=C(c2ccccc2)N=c2s/c(=C\c3ccc(O)cc3)c(=O)n2C1c1cccs1 (stereo not drawn) | 2.6µM* | -34% | 2.9µM* | 5 | 7.1µM* | 11 | -15
O=C(NCCc1ccc(Cl)cc1)c1cccnc1 | nt | -5% | 34% | 14 | -8% | 21 | nt
C/C(=N/NC(=O)Cc1cc(=O)[nH][nH]1)c1ccc([N+](=O)[O-])cc1 | 39% | 7% | 14% | 14 | 13µM* | -3 | ?
N=Nc1c(O)n(CC(=O)Nc2ccccc2)c2ccccc12 | 34% | 8% | ? | -7 | 2.5µM* | 5 | 24
COc1ccc(NC(=O)CSc2nnnn2Cc2ccccc2)cc1 | -18% | 1% | ? | 5 | 2% | 1 | nt
COc1ccc(OC)c(NC(=O)c2ccccc2NS(=O)(=O)c2cccc3cccnc23)c1 | 11% | 4% | ? | -9 | 14µM* | -1 | 6
COc1ccc(CN2C(=O)NC(=O)/C(=C/c3ccc(OC)c(OC)c3OC)C2=O)cc1 | ? | 0% | ? | 13 | 10µM* | -1 | 35
COc1ccc(/C=N/N2CCN(C)CC2)cc1OC | 14% | 0% | 15% | 3 | 13% | 2 | nt
SMILES | Pf growth 96h | SARS PLP yeast | Pf growth 48h | Shiga inhibitor | NS1 inh | CHX counter | NS1 inh valid | others
CCC(=O)N1CCc2cc(S(=O)(=O)NC(C(=O)NC3CCCc4ccccc43)C(C)C)ccc21 (stereo not drawn) | 298% | ? | ? | 2 | ? | -3 | nt
COC(=O)c1sccc1NC(=O)c1c(C)c(-c2cccc(Cl)c2)nc2ccccc12 | -6% | 1% | ? | -4 | 2% | 8 | nt
CN1CCN(NC(=O)c2ccc(COc3ccccc3Br)o2)CC1 | 0% | 0% | 8%[5.75 µM] | 22 | nt | 19 | nt
CCOC(=O)N1CCC(Nc2ncnc3c2cnn3-c2ccccc2)CC1 | 33% | -14% | ? | 18 | -57% | 3 | nt
NC(=O)c1ccsc1NC(=O)C1CCCN1S(=O)(=O)c1ccc(Cl)cc1 (stereo not drawn) | nt | 0% | ? | -5 | 8.9µM* | -5 | -24
COc1ccc2c(c1)Cc1sc(NC(=O)c3cccnc3)nc1-2 | -1% | 0% | ? | 13 | 21% | 6 | nt
Cc1ccc(-c2cc(C(=O)N/N=C/c3ccc(F)cc3)n[nH]2)o1 | ? | -8% | -1% | -6 | 2% | 10 | nt
Cc1cc(C)nc(Nc2n[nH]c(COc3ccc4ccccc4c3)n2)n1 | 11% | 4% | -5% | -9 | 2µM* | -4 | 15
O=C1NC2(CCCCC2)C(=O)N1c1ccccc1 | nt | 1% | 0% | -16 | 5% | -2 | nt
COc1ccc2cc(/C=N/NC(=O)c3ccc(CN(c4cccc(Cl)c4Cl)S(C)(=O)=O)cc3)c(Cl)nc2c1 | ? | -7% | ? | 25 | 13µM* | 7 | ?
Cc1ccc(C(=O)O)cc1NC(=S)NC(=O)C(c1ccccc1)c1ccccc1 | ? | 6% | 0% | -15 | ? | 7 | 6
Cc1cc(C)cc(NS(=O)(=O)c2ccc(NC(=S)NC(=O)c3cccs3)cc2)c1 | 30% | 3% | ? | 18 | 13µM* | 8 | -33
CC(=O)C1=C(C)N2CCN=C2S1 | -8% | 1% | 23% | -11 | 0% | 0 | nt
